Article PMC4336329 (PLoS ONE, 2015)
About 14,000 (4.5%) of roughly 310,000 compounds showed an effect of 50% or more. Effects have a minus sign here. The sample holds strong results, similar compounds and a random draw of the others, so the mix is not that of the screen.
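Note: peak tail current of the secondary pulse compared with the same well before compound.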

What follows are compounds tested against human ether-à-go-go-related gene (hERG) potassium channel (human, UniProt Q12809) (assay: primary screen, population patch clamp on CHO cells stably expressing hERG; higher = less effect of the substance).
human ether-à-go-go-related gene (hERG) potassium channel, sequence (Q12809 whole entry, looked up): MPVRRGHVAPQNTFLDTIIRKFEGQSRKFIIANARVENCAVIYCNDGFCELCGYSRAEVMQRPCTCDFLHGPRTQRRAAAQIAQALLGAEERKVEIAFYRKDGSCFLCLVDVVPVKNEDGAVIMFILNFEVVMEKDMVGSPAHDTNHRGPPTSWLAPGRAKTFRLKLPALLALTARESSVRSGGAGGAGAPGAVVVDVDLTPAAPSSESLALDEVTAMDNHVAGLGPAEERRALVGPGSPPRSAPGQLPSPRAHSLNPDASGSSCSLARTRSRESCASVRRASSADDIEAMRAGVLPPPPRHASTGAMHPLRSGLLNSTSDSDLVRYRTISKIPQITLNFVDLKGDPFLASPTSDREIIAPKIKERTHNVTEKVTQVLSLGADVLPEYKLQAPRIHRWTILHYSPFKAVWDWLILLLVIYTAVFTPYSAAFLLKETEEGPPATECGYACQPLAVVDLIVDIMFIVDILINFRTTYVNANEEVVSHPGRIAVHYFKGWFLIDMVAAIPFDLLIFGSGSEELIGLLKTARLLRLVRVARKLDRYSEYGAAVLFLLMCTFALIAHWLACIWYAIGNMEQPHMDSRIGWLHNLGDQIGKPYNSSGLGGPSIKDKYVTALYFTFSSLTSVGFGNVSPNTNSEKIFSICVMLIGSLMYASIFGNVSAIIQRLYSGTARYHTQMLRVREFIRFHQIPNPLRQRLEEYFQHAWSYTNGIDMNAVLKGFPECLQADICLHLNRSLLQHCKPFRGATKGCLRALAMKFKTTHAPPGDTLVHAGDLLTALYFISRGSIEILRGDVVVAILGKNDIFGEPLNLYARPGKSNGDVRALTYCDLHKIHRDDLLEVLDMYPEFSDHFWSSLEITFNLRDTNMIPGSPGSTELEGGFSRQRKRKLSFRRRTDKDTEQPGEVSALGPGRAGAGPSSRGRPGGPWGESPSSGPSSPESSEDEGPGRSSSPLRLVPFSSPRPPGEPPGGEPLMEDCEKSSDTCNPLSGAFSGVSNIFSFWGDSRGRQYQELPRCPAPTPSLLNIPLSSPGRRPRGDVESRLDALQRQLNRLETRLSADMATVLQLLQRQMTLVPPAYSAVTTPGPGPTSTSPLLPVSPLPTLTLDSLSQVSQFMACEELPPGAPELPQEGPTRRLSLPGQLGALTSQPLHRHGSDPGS
In the case of CCOC(=O)c1ccc(N=c2sc(C(=O)OC)cc(=O)n2Cc2ccco2)cc1, the “hERG current change (%, negative = inhibition) at 10uM” value is reported as 13.7%. For CCC(=O)N1CCCC(C(=O)c2ccc(-c3ccccc3)cc2)C1 (stereo not shown), the “hERG current change (%, negative = inhibition) at 10uM” value was -19%. In the case of O=C(CSc1nc2c(sc3ccccc32)c(=O)n1CCO)NCc1ccco1, the “hERG current change (%, negative = inhibition) at 10uM” value is reported as -18.2%. For O=[N+]([O-])c1cccc(/C=N/N2CCN(Cc3ccccc3)CC2)c1, the “hERG current change (%, negative = inhibition) at 10uM” value was -0.159%. With S=C(Nc1ccccc1Oc1ccccc1)NC1CCCC1 the “hERG current change (%, negative = inhibition) at 10uM” value was -0.79%. For CCOC(=O)c1sc(=S)n(C)c1NC(=O)c1ccc(C(C)(C)C)cc1, the “hERG current change (%, negative = inhibition) at 10uM” value was 11.8%. With O=C(CCC(=O)N1CCN(c2ccccc2F)CC1)c1ccc(F)cc1 the “hERG current change (%, negative = inhibition) at 10uM” value was -35.4%. CC(=O)Cc1nsc(NC(=O)c2ccc(-c3cc(C(F)(F)F)ccc3Cl)o2)n1 was tested, and the “hERG current change (%, negative = inhibition) at 10uM” value was 22.7%. With CCOc1ccc(OCCC(=O)N2CCc3cc(OC)c(OC)cc3C2)cc1 the “hERG current change (%, negative = inhibition) at 10uM” value was -20.6%. COc1cccc(/C=N/NC(=S)NCCc2ccccc2)c1 was tested, and the “hERG current change (%, negative = inhibition) at 10uM” value was 10.5%. With Cc1nnc(NC(=O)c2cc(-c3ccco3)nc3ccccc23)s1 the “hERG current change (%, negative = inhibition) at 10uM” value was 2.18%. O=C(c1cnccn1)N1CCN(C/C=C/c2ccccc2)CC1 was tested, and the “hERG current change (%, negative = inhibition) at 10uM” value was -16.6%. With Cc1ccc(C(=O)OCC(=O)Nc2cc(C(C)(C)C)nn2-c2ccccc2)c(O)c1 the “hERG current change (%, negative = inhibition) at 10uM” value was -8.07%. CC(=O)c1ccc(-n2c(C)c(C(C)=O)c3cc(O)ccc32)cc1 was tested, and the “hERG current change (%, negative = inhibition) at 10uM” value was 8.94%. With COc1ccc(-n2c(Cc3cccn3C)nnc2SCC(=O)Nc2nccs2)cc1 the “hERG current change (%, negative = inhibition) at 10uM” value was -9.82%. For O=C(Cc1ccc([N+](=O)[O-])cc1)c1ccc(O)cc1O, the “hERG current change (%, negative = inhibition) at 10uM” value was -40.4%. With Cn1c(SCCOc2ccc(Cl)cc2)nnc1-c1ccncc1 the “hERG current change (%, negative = inhibition) at 10uM” value was -56.3%. In the case of CN1CCN(C(=O)CCc2ncc(C(F)(F)F)cc2Cl)CC1, the “hERG current change (%, negative = inhibition) at 10uM” value is reported as 11.7%. With O=C(NC1CC1)C1=C[C@H](c2ccc(Br)cc2)C[C@H](OCc2ccc(CO)cc2)O1 the “hERG current change (%, negative = inhibition) at 10uM” value was -71.1%. COCCCNC(=O)c1cc(-c2cccnc2)nc2ccccc12 was tested, and the “hERG current change (%, negative = inhibition) at 10uM” value was 16.6%. For CCOc1ccc(Nc2oc(Cc3ccccc3)nc2C#N)cc1, the “hERG current change (%, negative = inhibition) at 10uM” value was -1.96%. In the case of Cc1cc2cc(CCNC(=O)c3ccc(S(=O)(=O)N4CCOCC4)cc3)c(=O)[nH]c2cc1C, the “hERG current change (%, negative = inhibition) at 10uM” value is reported as 6.3%. In the case of CCOc1ccc(/C=C(\C)C(=O)c2c(C)cc(C)[nH]c2=O)cc1, the “hERG current change (%, negative = inhibition) at 10uM” value is reported as 5.24%. With c1ccc2c(Nc3nc4c(s3)CCCC4)cccc2c1 the “hERG current change (%, negative = inhibition) at 10uM” value was 2.23%. In the case of Cc1ccc(Cn2c(Sc3ncccn3)nc3c2c(=O)[nH]c(=O)n3C)cc1, the “hERG current change (%, negative = inhibition) at 10uM” value is reported as -5.24%. For Cc1ccc(NC(=O)COC(=O)Cn2c(C)csc2=O)cc1C, the “hERG current change (%, negative = inhibition) at 10uM” value was 2.05%. In the case of O=C(Nc1ccc(S(=O)(=O)Nc2ncccn2)cc1)c1cncc(Br)c1, the “hERG current change (%, negative = inhibition) at 10uM” value is reported as 10.6%. For CC(=O)c1sc(NC(=O)C(C)C)nc1C, the “hERG current change (%, negative = inhibition) at 10uM” value was -0.878%. With CCN1CCCC1CNC(=O)c1cc2cc(F)ccc2[nH]1 (stereo not shown) the “hERG current change (%, negative = inhibition) at 10uM” value was -73.3%. With O=C(COc1ccccc1[N+](=O)[O-])N(Cc1cccc(Br)c1)C1CCS(=O)(=O)C1 (stereo not shown) the “hERG current change (%, negative = inhibition) at 10uM” value was -57.8%. In the case of O=C(CS(=O)(=O)c1c[nH]c2ccccc12)Nc1ccc(F)cc1, the “hERG current change (%, negative = inhibition) at 10uM” value is reported as -21.8%. Cc1ccc(C(=O)N2CCC(Cc3ccccc3)CC2)cc1[N+](=O)[O-] was tested, and the “hERG current change (%, negative = inhibition) at 10uM” value was -63.8%. O=C(Nc1ccc(-c2nc3ccccc3[nH]2)cc1)c1ccco1 was tested, and the “hERG current change (%, negative = inhibition) at 10uM” value was -18.4%. For CCCc1cc(=O)oc2cc(C)cc(OCC(=O)NCCCN3CCOCC3)c12, the “hERG current change (%, negative = inhibition) at 10uM” value was -7.61%. With Cc1ccc(CNC(=O)COC(=O)c2ccc(Cl)c(N)c2)cc1 the “hERG current change (%, negative = inhibition) at 10uM” value was -3.37%. With N#Cc1ccc(NC(=O)COC(=O)CCNS(=O)(=O)c2ccccc2)cc1 the “hERG current change (%, negative = inhibition) at 10uM” value was -34.4%. In the case of O=c1[nH]c(=O)n(Cc2ccco2)c(O)c1C=NCCCn1ccnc1, the “hERG current change (%, negative = inhibition) at 10uM” value is reported as 16.3%. CN1C(=S)SC(/[N+]([O-])=C\c2ccccc2)C1(C)C (stereo not shown) was tested, and the “hERG current change (%, negative = inhibition) at 10uM” value was -15.4%. In the case of Cc1nc2c3ccccc3nc(NNC(=O)CCC(=O)N3CCN(c4ccc(F)cc4)CC3)n2n1, the “hERG current change (%, negative = inhibition) at 10uM” value is reported as -53.2%. COc1ccc(CN2CCN(CC=C(C)C)C(CCO)C2)cc1Cn1cncn1 (stereo not shown) was tested, and the “hERG current change (%, negative = inhibition) at 10uM” value was -0.719%. For Cc1ccc2nc(N/C(=N/S(=O)(=O)c3cccs3)c3ccccc3Cl)sc2c1, the “hERG current change (%, negative = inhibition) at 10uM” value was -7.11%. In the case of Cc1nn(C(=O)c2ccco2)c(C)c1Sc1ccc([N+](=O)[O-])cc1, the “hERG current change (%, negative = inhibition) at 10uM” value is reported as 20.8%. For COc1cccc(NC(=O)CCS(=O)(=O)c2cccs2)c1, the “hERG current change (%, negative = inhibition) at 10uM” value was 14%. In the case of COc1ccccc1C(=O)N1CCN(Cc2c[nH]c3ccccc23)CC1.O=C(O)C(=O)O, the “hERG current change (%, negative = inhibition) at 10uM” value is reported as -19.7%. In the case of CN(C)C1=NC[C@H](Cc2ccccc2)N1CCCCc1ccccc1, the “hERG current change (%, negative = inhibition) at 10uM” value is reported as -71%. With Cc1cc(SCC(=O)Nc2cccc(S(N)(=O)=O)c2)c(C)cc1Br the “hERG current change (%, negative = inhibition) at 10uM” value was 30.8%. In the case of O=C(CN1CCOCC1)Nc1ccc(Br)cc1C(=O)c1ccccc1, the “hERG current change (%, negative = inhibition) at 10uM” value is reported as -32.4%. With NC1=NC(=O)C(Cc2ccccc2)S1 (stereo not shown) the “hERG current change (%, negative = inhibition) at 10uM” value was 2.01%. In the case of CCN(CC)CC(O)Cn1c(-c2cccc(Cl)c2)nc2cc(C)c(C)cc21 (stereo not shown), the “hERG current change (%, negative = inhibition) at 10uM” value is reported as -62.8%. In the case of Cc1cccc(NS(=O)(=O)c2cc(Cl)ccc2Cl)n1, the “hERG current change (%, negative = inhibition) at 10uM” value is reported as 22.2%. For C=CCN1CC[C@]23c4c5ccc(O)c4O[C@H]2/C(=N/NC(=O)c2ccccc2)CC[C@@]3(O)[C@H]1C5, the “hERG current change (%, negative = inhibition) at 10uM” value was -69.1%. O=C(c1ccc(-n2cccc2)cc1)N1CCN(Cc2ccccc2)CC1 was tested, and the “hERG current change (%, negative = inhibition) at 10uM” value was -81.1%. With O=C(Nc1cc(Cl)cc(Cl)c1)C(NCCCO)c1ccccc1 (stereo not shown) the “hERG current change (%, negative = inhibition) at 10uM” value was 3.1%. COc1ccc(CNC(=S)Nc2ccc(OC)cc2)cc1 was tested, and the “hERG current change (%, negative = inhibition) at 10uM” value was 3.09%. With O=C(COC(=O)c1cc(S(=O)(=O)N2CCCCC2)ccc1N1CCOCC1)NCCc1ccc(F)cc1 the “hERG current change (%, negative = inhibition) at 10uM” value was -25.5%. O=C(NCCCc1ccncc1)C1CCC(=O)N(Cc2ccc(Cl)cc2)C1 (stereo not shown) was tested, and the “hERG current change (%, negative = inhibition) at 10uM” value was -61.1%. COc1cc2c(cc1OC)C(C)N(C(=O)C1COc3ccccc3O1)CC2 (stereo not shown) was tested, and the “hERG current change (%, negative = inhibition) at 10uM” value was -35.3%. CC(CS(=O)(=O)c1ccc2c(c1)NC(=O)CS2)C(=O)N1CCN(c2cccc(Cl)c2)CC1 (stereo not shown) was tested, and the “hERG current change (%, negative = inhibition) at 10uM” value was -52.1%.
